Shown are actives, neighbours in structure and some others; about 20% of the full set was active somewhere.
Cycloheximide cs: Cycloheximide Counterscreen for Small Molecule Inhibitors of Shiga Toxin | 300,000 compounds, 12% hits | max response, % | AID 2314, 2010 | cell reporter, cycloheximide protein synthesis inhibition counterscreen; in the data active means max response mostly above about 13%, no sharp cut-off; inactive means mostly below about 14%; further: read at 38.3 µM for the half of the compounds with a filed dose; 0% is about no effect
Shiga toxin inh: A qHTS for Small Molecule Inhibitors of Shiga Toxin | Vero cells, Shiga toxin protein synthesis inhibition reporter | AID 2315, 2010 | inhibition, % at 38.7 µM | 290,000 compounds, 9.2% hits; in the data active means inhibition mostly above about 28%, no sharp cut-off; inactive means mostly below about 43%; further: 0% is about no effect
Pf growth 48h: Primary qHTS for delayed death inhibitors of the malarial parasite plastid, 48 hour incubation; Potency, µM (series often up to 28.7 µM), for the others: at the highest dose activity change, negative = inhibition, most hits filed as inhibitors; P. falciparum luciferase growth in erythrocytes, 48 h; 310,000 compounds, 5.9% hits; AID 504832, 2011; further: potency means the concentration at half of the fitted maximal effect; on the % scale 0 is the no-effect control and ±100 the full control effect
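Luciferase-expressing P. falciparum in infected erythrocytes (2% hematocrit, 0.1% parasitemia final) in RPMI 1640/0.5% Albumax were exposed to compound for 48 hours at 37 C, 5% CO2; growth read as luminescence.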
HCMV antiviral: qHTS Assay for inhibitors of the human cytomegalovirus (HCMV) | 410,000 compounds, 4.5% hits | activity change, negative = inhibition, % at 57.5 µM | HFF cells, HCMV-luciferase reporter, 72 h; hits give low values | AID 1259415, 2018; in the data active means activity change below about -60%; inconclusive means no clear call, values can overlap the other calls; inactive means above about -39%; further: on the % scale 0 is the no-effect control and ±100 the full control effect
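Inhibition of viral replication was scored as loss of reporter luminescence in HFFs infected with HCMV-luciferase (MOI 1 PFU/cell) for 72 h; compounds tested at 2 doses, normalized to buffer and Salinomycin controls.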
Pf growth 96h: Primary qHTS for delayed death inhibitors of the malarial parasite plastid, 96 hour incubation; P. falciparum luciferase reporter growth, 96 h; Potency, µM (doses to about 28.7 µM), for inactives: top-dose activity change, negative = inhibition, most hits filed as inhibitors; 320,000 compounds, 6.9% hits; further: potency means the concentration at half of the fitted maximal effect; on the % scale 0 is the no-effect control and ±100 the full control effect
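Erythrocytes infected with luciferase-expressing P. falciparum were dispensed at 2% hematocrit and 0.05% parasitemia (final), then incubated with compounds 96 hours at 37 C in 5% CO2. Luminescence after detection reagent addition reported growth.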
Active calls of the source: *; i = inactive; ? = inconclusive; / = not tested or not shown. Unless noted, the call rests on the fitted dose curve; in most records, active means well fitted inhibition curve with a large enough effect; inconclusive means small, poorly fitted or top-dose-only effect, or another doubt; inactive means no such curve, though single readings can be large or run the other way.

SMILES | Cycloheximide cs | Shiga toxin inh | Pf growth 48h | HCMV antiviral | Pf growth 96h
CC1(c2ccccc2)NC(=O)N(CC(=O)Nc2cccc(C#N)c2)C1=O (stereo not drawn) | 1 | 30 | -15% | -1 | -11%
CCCC(=O)NNc1c2ccccc2nc2ccccc12 | -1 | 2 | -26% | -9 | 9.3µM*
CCOc1ccccc1NC(=O)CN1CCC(NC(=O)Nc2ccccc2)CC1 | -5 | 2 | ? | ? | -4%
CC(=O)Nc1cnc(-c2cccc(C(=O)N3CCOCC3)c2)cn1 | / | / | / | -29 | /
COc1ccc2c(-c3ccccc3)cc(=O)[nH]c2c1 | 11 | 73 | ? | 83 | /
CCc1c(C)c2ccc(OCC(N)=O)cc2oc1=O | 20* | 45 | 24% | 84 | -23%
COc1ccc(C(=O)NNC(=S)Nc2ccccc2)cc1 | 41* | 58 | 146% | 67 | i
COc1ccccc1NC(=O)C1=C(C)Nc2nc(SCc3cccc(F)c3)nn2C1c1ccc(C(=O)O)cc1 (stereo not drawn) | / | / | -6% | -2 | 16%
Cc1ccc(CNC(=O)c2ccccc2NC(=O)c2nsc3ccccc23)cc1 | / | / | / | -88* | /
CCOC(=O)n1c(SCC(N)=O)nc2ccccc21 | 1 | -2 | 14% | 16 | ?
Cn1c(=O)c2c(-c3ccccc3)n(-c3ccccc3Br)cc2n(C)c1=O | / | / | / | -10 | /
CCn1c(Cc2ccccc2)nnc1SC(C)C(=O)NC1CC1 (stereo not drawn) | / | / | 0% | -23 | -19%
O=C1Nc2cc(C(=O)N3CCC4(CC3)OCCO4)ccc2S/C1=C\c1ccccc1 | 16 | -7 | ? | -27 | 28%
O=[N+]([O-])c1ccc(/C=N/Nc2nc(N3CCOCC3)nc(N3CCOCC3)n2)cc1 | -1 | 5 | -8% | / | -3%
COc1ccc(OC)c(NC(=O)N2CCCc3ccccc32)c1 | 25* | 30 | 24% | -16 | -24%
COc1cc(NC(=O)C(CCS(C)(=O)=O)N2Cc3ccccc3C2=O)cc(OC)c1OC (stereo not drawn) | / | / | / | -6 | /
COC(=O)c1c(C(=O)OC)c(-c2cccc(C)c2)n2c1CS(=O)(=O)C2 | -4 | -19 | / | -31 | ?
Cc1noc(C)c1C(=O)N1CCC1(C)C(=O)NS(=O)(=O)c1ccccc1C(F)(F)F (stereo not drawn) | / | / | / | 9 | /
O=C(N/N=C/c1sc(=O)[nH]c1-[n+]1ccccc1)c1ccccc1[O-] | 10 | 20 | 9% | -26 | -16%
CCn1ccc2cc(S(=O)(=O)N3CCC(C(=O)NCc4ccc(OC(C)C)cc4)CC3)ccc21 | / | / | / | -3 | /
O=C(CSc1nnc(NC(=O)C2CC(=O)N(c3ccccc3)C2)s1)NC1CCCC1 (stereo not drawn) | -5 | -11 | 4% | -6 | 0%
Clc1ccc(Nc2ccc(Cl)nn2)cc1 | 13 | 48* | 4% | 1 | 35%
O=C(c1ccc(Oc2ccc([N+](=O)[O-])cc2)cc1)N1CCCCCC1 | 11 | 68 | 26% | -25 | 3%
CC(C)c1onc(C(=O)NCc2ccccc2)c1[N+](=O)[O-] | 23* | 41* | ? | -20 | -4%
CCc1nnc(N/N=C/c2c(C)[nH]c3ccccc23)n1N | -1 | 15 | 2% | -90* | -21%
SMILES | Cycloheximide cs | Shiga toxin inh | Pf growth 48h | HCMV antiviral | Pf growth 96h
Cc1cccn2c(=O)c3cc(S(=O)(=O)c4ccc(F)cc4)c(=N)n(Cc4ccco4)c3nc12 | -5 | -4 | 10µM* | -13 | 15µM*
CCN1CCN(S(=O)(=O)c2ccc(Cl)c(C(=O)N(CCc3ccccc3)Cc3ccccc3)c2)CC1 | / | / | / | -21 | /
CC(C)(C)OC(=O)NCCCC[C@H](NC(=O)c1[nH]cnc1C(=O)Nc1ccccc1)C(=O)OC(C)(C)C | 8 | -4 | 4.7µM* | 24 | 5.2µM*
O=C(O)CC1NC(=O)N(c2ccccc2)C1=O (stereo not drawn) | -3 | 4 | 8% | 11 | 2.6µM*
COc1ccc(/C=N/Nc2nc3ccccc3[nH]2)c(OC)c1OC | 41* | 141* | ? | -2 | 4.1µM*
O=C(O)CCn1c(=O)c2ccccc2c2ccccc2c1=O | -2 | -7 | 4% | -101* | -7%
CC1(C)N=c2ccc([N+](=O)[O-])c(N)c2=[N+]1[O-] | -1 | 22 | ? | 29 | ?

From PubChem
